The list is not random: actives were taken first. Their share in the collection is about 19%.
HT1080NT lethal: kills 2HG-producing HT-1080-NT fibrosarcoma cells; 360,000 compounds, 1.6% hits; AID 686970; HT-1080-NT fibrosarcoma viability, CellTiter-Glo ATP luminescence, 48 h; Potency, µM (top dose mostly 46.1 µM), hits mostly cytotoxic;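 further: NT is the 2HG producing partner of a matched IDH1 knockdown line; nearly all actives have a fitted effect of over 55% in size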
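Compounds were tested in concentration-response format on HT-1080-NT cells for 48 hours at 37 degrees C. Cell viability came from CellTiter-Glo luminescence; curves were classified by r2, response magnitude and activity.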
TDP1 cell noCPT: qHTS for Inhibitors of human tyrosyl-DNA phosphodiesterase 1 (TDP1): qHTS in cells in absence of CPT; DT40 Tdp1-/- hTDP1 cells, no CPT, ATP luminescence, 48 h; Potency, µM (titrated, usually from 46.2 µM), most hits filed as inhibitors; 420,000 compounds, 15% hits; AID 686978, 2013; further: nearly all actives have a fitted effect of over 55% in size
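Luminescent ATP content (CellTiter-Glo) served as the growth readout. Knockout chicken DT40 cells expressing human TDP1 were exposed to compounds without camptothecin for a minimum 48 hr at 37 °C.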
IL1B secr inh: inflammasome signaling inhibition, IL-1 beta readout; THP-1 LPS/ATP IL-1B secretion, AlphaLISA, 16 h; hits give low values; activity change, % at 57.5 µM; 360,000 compounds, 4.7% hits; in the data active means activity change below about -50%; inconclusive means mostly about -30% to -49%
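Secreted IL-1B measured by AlphaLISA bead assay after 16 h compound exposure of THP-1 cells; compounds (final up to 57.5 uM) added 1 h before LPS (250 ng/mL) and ATP (1.25 mM) stimulation; lower signal means less secretion.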
HT1080 IDH1KD tx: toxicity to HT-1080 IDH1 knockdown cells (counter line). Potency, µM (series often up to 46.1 µM), most hits filed as cytotoxic. HT-1080 IDH1 knockdown viability, ATP luminescence, 48 h. 360,000 compounds, 2% hits
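Using the IDH1-knockdown HT-1080 line run in the same batch and compound series as the NT line, viability after 48 h at 37 °C was determined by CellTiter-Glo luminescence and expressed as % activity.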
DT40 TDP1 CPT: DT40-hTDP1 cell growth loss with CPT. chicken DT40 Tdp1-/-;hTDP1 cells + 20 nM CPT, ATP luminescence, 48 h. Potency, µM (top dose mostly 46.2 µM), actives largely listed as inhibitors. 420,000 compounds, 12% hits. AID 686979; further: nearly all actives have a fitted effect of over 55% in size
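Cell growth measured by CellTiter-Glo luminescence after a minimum 48 h, 37 C compound exposure with 20 nM CPT in Tdp1-knockout DT40 cells stably expressing hTDP1, seeded 400/well; qHTS titration format.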
A number is an active result; [ ] = dose if it differs, or a comment. Unless noted, the call rests on the fitted dose curve; in most records, active means well fitted curve in the direction sought with a large enough effect; inconclusive means small, poorly fitted or top-dose-only effect, or another doubt; inactive means no such curve, though single readings can be large; an effect the other way counts as inactive or inconclusive.

Cc1nc(SCC(=O)Nc2ccc(C)c(Cl)c2)cc(-c2ccccc2)n1 was read as TDP1 cell noCPT inconclusive and DT40 TDP1 CPT 23.1µM.
For O=C(Nc1nc2ccccc2[nH]1)c1ccccc1F the results were HT1080NT lethal 4.61µM, TDP1 cell noCPT 11.6µM, IL1B secr inh inactive, HT1080 IDH1KD tx 5.8µM and DT40 TDP1 CPT inconclusive.
CC1=C(C(=O)N(C(C)C)C(C)C)CC(CC(=O)NC2CCCC2)C(=O)N1CCC1=CCCCC1 (centres undefined) was read as HT1080NT lethal inactive, TDP1 cell noCPT 23µM, IL1B secr inh inconclusive, HT1080 IDH1KD tx inactive and DT40 TDP1 CPT inconclusive.
Screening Nc1c(N(CCC2=CCCCC2)C(=O)Cc2ccc(F)cc2)c(=O)[nH]c(=O)n1Cc1ccccc1 returned HT1080NT lethal inactive, TDP1 cell noCPT inconclusive, IL1B secr inh inactive, HT1080 IDH1KD tx inactive and DT40 TDP1 CPT inconclusive.
For O=C(Nc1ccc(F)cc1F)C1CCN(c2ncnc3c2sc2cccc(F)c23)CC1 the results were HT1080NT lethal inactive, TDP1 cell noCPT 16µM, IL1B secr inh inactive, HT1080 IDH1KD tx inactive and DT40 TDP1 CPT 6.5µM.
`COc1ccccc1-c1ccnc(-n2ncc(C(=O)NC(C)(C)CO)c2C2CC2)n1` gave TDP1 cell noCPT inactive and DT40 TDP1 CPT inactive.
`COC(=O)c1ccc(NC(=O)c2c(-c3ccccc3)c(-c3ccccc3)nn(C)c2=O)cc1` gave TDP1 cell noCPT inactive and DT40 TDP1 CPT inactive.
O=C(C[n+]1ccn(-c2ccccc2)c1)c1ccc([N+](=O)[O-])cc1 was read as HT1080NT lethal inactive, TDP1 cell noCPT 16µM, IL1B secr inh inactive, HT1080 IDH1KD tx inactive and DT40 TDP1 CPT 15µM.
`Cc1ccccc1CNC(=O)c1ccc(Cn2c(SCc3cccc(F)c3)nc3cccnc32)cc1` gave TDP1 cell noCPT 14.6µM and DT40 TDP1 CPT 14.6µM.
Screening Cc1ccc(S(=O)(=O)N2CCC(=O)N(CCOC(=O)Nc3ccccc3C)CC2)cc1 returned HT1080NT lethal inactive, TDP1 cell noCPT inconclusive, IL1B secr inh inactive, HT1080 IDH1KD tx inactive and DT40 TDP1 CPT inactive.
`CCCCNC(=O)c1nc(-c2cccnc2)oc1-c1ccc(OC(F)(F)F)cc1` gave HT1080NT lethal inactive, TDP1 cell noCPT inactive, IL1B secr inh inactive, HT1080 IDH1KD tx inactive and DT40 TDP1 CPT inactive.
For COCOCCn1cc(CN2CCS(=O)(=O)N(Cc3ccc(-c4cccc(CO)c4)cc3)C(C(C)C)C2=O)nn1 (centres undefined) the results were HT1080NT lethal inactive, TDP1 cell noCPT 20.6µM, IL1B secr inh inactive, HT1080 IDH1KD tx inactive and DT40 TDP1 CPT inconclusive.
C[C@H](CO)N1C[C@H](C)[C@H](CN(C)S(=O)(=O)c2ccc(F)cc2)Oc2ncc(Br)cc2C1=O was read as HT1080NT lethal inactive, TDP1 cell noCPT inconclusive, IL1B secr inh inactive, HT1080 IDH1KD tx inactive and DT40 TDP1 CPT inconclusive.
For CC(C)NC(=O)Nc1ccc2c(c1)C(=O)N([C@H](C)CO)C[C@H](C)[C@@H](CN(C)S(=O)(=O)c1ccccc1)O2 the results were HT1080NT lethal inactive, TDP1 cell noCPT inactive, IL1B secr inh inactive, HT1080 IDH1KD tx inactive and DT40 TDP1 CPT inactive.
Cc1cc2nnc(SCC(=O)NCc3ccco3)n2c2ccccc12 was read as HT1080NT lethal inconclusive, TDP1 cell noCPT 4.61µM, IL1B secr inh inactive, HT1080 IDH1KD tx inconclusive and DT40 TDP1 CPT 4.61µM.
Screening CC(=O)/C(C#N)=C1\NC(=O)C(Cc2ccc(C)c(Cl)c2)S1 (centres undefined) returned HT1080NT lethal inactive, TDP1 cell noCPT 2.1µM, IL1B secr inh inactive, HT1080 IDH1KD tx inconclusive and DT40 TDP1 CPT 10µM.
CC1CC(C)CN(c2ncc3c(n2)CC(c2ccccc2)CC3=O)C1 (centres undefined) was read as HT1080NT lethal inactive, TDP1 cell noCPT 10µM, IL1B secr inh inactive, HT1080 IDH1KD tx inactive and DT40 TDP1 CPT 12µM.
`CCOC(=O)C[C@H]1c2cc(F)ccc2S(=O)(=O)N1Cc1ccc(OC)cc1` gave HT1080NT lethal inactive, TDP1 cell noCPT inconclusive, IL1B secr inh inactive, HT1080 IDH1KD tx inactive and DT40 TDP1 CPT inconclusive.
For Cc1cccc(NS(=O)(=O)c2ccc3nc(-c4ccccc4)[nH]c3c2)c1C the results were HT1080NT lethal inactive, TDP1 cell noCPT 16.4µM, IL1B secr inh inactive, HT1080 IDH1KD tx inconclusive and DT40 TDP1 CPT 16.4µM.
Screening Cc1cnc(NC(=O)Cc2ccccc2Cl)s1 returned HT1080NT lethal inactive, TDP1 cell noCPT 3.26µM, IL1B secr inh inactive, HT1080 IDH1KD tx inactive and DT40 TDP1 CPT 3.26µM.
For O=C(/C=C/c1ccco1)Nc1ccc(Cl)c(S(=O)(=O)N2CCOCC2)c1 the results were HT1080NT lethal inactive, TDP1 cell noCPT inconclusive, IL1B secr inh inactive, HT1080 IDH1KD tx inconclusive and DT40 TDP1 CPT inconclusive.
`CC(=O)N(C1=C(Cl)C(=O)c2ccccc2C1=O)C1CCCCC1` gave HT1080NT lethal 4.11µM, TDP1 cell noCPT 0.517µM, IL1B secr inh -96.9, HT1080 IDH1KD tx 2.91µM and DT40 TDP1 CPT 0.461µM.
Screening C[C@H](NC(=O)c1nc[nH]c1C(=O)N[C@@H](Cc1ccccc1)C(=O)OC(C)(C)C)C(=O)OCc1ccccc1 returned HT1080NT lethal inactive, TDP1 cell noCPT 18µM, IL1B secr inh inactive, HT1080 IDH1KD tx inactive and DT40 TDP1 CPT inconclusive.
Cc1ccc(N(NC(=O)C(O)(c2ccccc2)c2ccccc2)C(=O)CCl)cc1 was read as HT1080NT lethal 5.17µM, TDP1 cell noCPT 5.17µM, IL1B secr inh -97.7, HT1080 IDH1KD tx 5.8µM and DT40 TDP1 CPT 4.11µM.
For COc1cc(C(=S)N2CCN(C(c3ccccc3)c3ccccc3)CC2)cc(OC)c1O the results were HT1080NT lethal inactive, TDP1 cell noCPT 8.2µM, IL1B secr inh -50, HT1080 IDH1KD tx inactive and DT40 TDP1 CPT 15µM.
For CCOC(=O)c1c(C)[nH]c(C(=O)OCC(=O)N(CC(C)C)c2c(N)n(Cc3ccccc3)c(=O)[nH]c2=O)c1C the results were HT1080NT lethal inactive, TDP1 cell noCPT inconclusive, IL1B secr inh inactive, HT1080 IDH1KD tx inactive and DT40 TDP1 CPT inconclusive.
`N#Cc1cccc(C(=O)C(=O)N2CCCN(Cc3ccc(F)cc3)CC2)c1` gave HT1080NT lethal inactive, TDP1 cell noCPT inconclusive, IL1B secr inh inactive, HT1080 IDH1KD tx inactive and DT40 TDP1 CPT inactive.
Screening O=[N+]([O-])c1cccc2ccc(/C=C/c3ccc(F)cc3)nc12 returned HT1080NT lethal inactive, TDP1 cell noCPT inconclusive, IL1B secr inh inactive, HT1080 IDH1KD tx inconclusive and DT40 TDP1 CPT inconclusive.
For CCCC(NC(=O)c1ccc(Br)o1)c1nc2ccccc2[nH]1 (centres undefined) the results were HT1080NT lethal inactive, TDP1 cell noCPT inconclusive, IL1B secr inh inactive, HT1080 IDH1KD tx inactive and DT40 TDP1 CPT 16µM.
CCOC(=O)N(C)C[C@@H]1OCc2cnnn2CCCC(=O)N([C@H](C)CO)C[C@@H]1C was read as HT1080NT lethal inactive, TDP1 cell noCPT inactive, IL1B secr inh inactive, HT1080 IDH1KD tx inactive and DT40 TDP1 CPT inactive.
COc1ccc(CNCCC(c2ccccc2)c2ccc3c(c2)OCO3)cc1 (centres undefined) was read as HT1080NT lethal inconclusive, TDP1 cell noCPT 5.8µM, IL1B secr inh -87, HT1080 IDH1KD tx inconclusive and DT40 TDP1 CPT 5.8µM.
Cc1cc(C)nc(/N=C(\N)Nc2ccc(S(=O)(=O)O)cc2)n1 was read as HT1080NT lethal inactive, TDP1 cell noCPT inactive, IL1B secr inh inactive, HT1080 IDH1KD tx inactive and DT40 TDP1 CPT inactive.
CCn1c(NCc2ccc(N(C)C)cc2)nc2ccccc21 was read as HT1080NT lethal inactive, TDP1 cell noCPT inconclusive, IL1B secr inh inactive, HT1080 IDH1KD tx inactive and DT40 TDP1 CPT inactive.

Bioassay records as filed in PubChem.
